Bioassay records (PubChem)
Shown are actives, neighbours in structure and some others; about 21% of the full set was active somewhere.
D3 ag = qHTS of D3 Dopamine Receptor Agonist: qHTS; max activation, %; D(3) dopamine receptor (Homo sapiens), P35462; 0.58% of 410,000 active; AID 652048, 2013; D3R DiscoveRx beta-arrestin cells, luminescence, 90 min; in the data active = max activation above about 30%; also: 0% is about no effect
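Agonist mode: compounds and dopamine controls were applied to plated cells for 90 min at 37 degrees C after an overnight attachment at 1500 cells/well. Luminescent read-out followed 30 - 60 minutes at room temperature with DiscoveRx detection reagent.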
DT40 TDP1 no CPT = qHTS for Inhibitors of human tyrosyl-DNA phosphodiesterase 1 (TDP1): qHTS in cells in absence of CPT; AID 686978, 2013; DT40 Tdp1-/- hTDP1 cells, no CPT, ATP luminescence, 48 h; 15% of 420,000 active; Potency, µM (top dose mostly 46.2 µM), for the others: at the highest dose activity change, negative = growth inhibition, usual class: inhibitors; also: potency is read from the fitted curve at half-maximal effect; % is scaled to controls: 0 for no effect and ±100 for the full control effect; nearly all actives have a fitted effect of over 55% in size
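Chicken DT40 Tdp1-/- cells complemented with human TDP1, screened without camptothecin (DMSO vehicle only), 400 cells/well. Compounds pin-transferred, cells incubated at 37 °C for at least 48 hr. Growth read as ATP-dependent luminescence (CellTiter-Glo, 30 min at RT).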
ClpP mod = qHTS Assay for Activators of ClpP; purified B. subtilis ClpP, FRET peptide cleavage, 20 min; ATP-dependent Clp protease proteolytic subunit (Bacillus subtilis (strain 168)), P80244; Potency, µM (doses to about 57.5 µM), for the others: at the top dose activity change, negative = active; 1.9% of 340,000 active; AID 651965, 2013; active = well fitted falling curve with a large enough effect; inconclusive = small, poorly fitted or top-dose-only effect; inactive = no such curve, though single readings can be large or run the other way; also: potency is read from the fitted curve at half-maximal effect; the source files actives as falling curves though it sought activators and does not explain the sign; nearly all actives have a fitted effect of over 65% in size
Target sequence (P80244 whole entry, looked up): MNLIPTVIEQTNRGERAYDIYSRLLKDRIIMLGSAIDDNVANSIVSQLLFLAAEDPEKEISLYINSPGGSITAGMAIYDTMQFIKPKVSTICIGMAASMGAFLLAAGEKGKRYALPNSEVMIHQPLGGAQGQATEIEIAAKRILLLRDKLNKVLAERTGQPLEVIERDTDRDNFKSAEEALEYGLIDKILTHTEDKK
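Buffer: 100 mM Tris/HCl pH8, 100 mM KCl, 0.05% low protease BSA, 2.5% glycerol, 0.01% Tween-20. ClpP 10 microg/mL final; 20 min RT; delta FRET normalized to ADEP and DMSO controls.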
DT40 TDP1 CPT = qHTS for Inhibitors of human tyrosyl-DNA phosphodiesterase 1 (TDP1): qHTS in cells in presence of CPT. chicken DT40 Tdp1-/-;hTDP1 cells + 20 nM CPT, ATP luminescence, 48 h. Potency, µM (highest dose often 46.2 µM), for the others: at the highest dose activity change, negative = growth inhibition, hits mostly inhibitors. 12% of 420,000 active. AID 686979, 2013; also: potency is read from the fitted curve at half-maximal effect; % is scaled to controls: 0 for no effect and ±100 for the full control effect; nearly all actives have a fitted effect of over 55% in size
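Chicken DT40 Tdp1-/- cells complemented with human TDP1, 400 cells/well, exposed to compounds plus 20 nM camptothecin for at least 48 h at 37 C; viability read as ATP content by CellTiter-Glo luminescence.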
DRD3 antagonist = qHTS of D3 Dopamine Receptor Antagonist: qHTS | D3R cells, DiscoveRx beta-arrestin luminescence, antagonist mode; active compounds read low | max response, negative = inhibition, % | 2.5% of 360,000 active; in the data active = max response below about -50%; inconclusive = no clear call, values can overlap the other calls; also: % is scaled to controls: 0 for no effect and ±100 for the full control effect
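Cells plated overnight at 1500 cells/well, then exposed to library compounds with dopamine controls for 90 minutes at 37 degrees C. DiscoveRx reagent added for 30–60 minutes at room temperature; luminescence read, quantitative HTS format.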
IL1B secr inh = qHTS for Inhibitors of Inflammasome Signaling: IL-1-beta AlphaLISA Primary Screen; 4.7% of 360,000 active; activity change, % at 57.5 µM; AID 743279, 2014; THP-1 LPS/ATP IL-1B secretion, AlphaLISA, 16 h; active compounds read low; in the data active = activity change below about -50%; inconclusive = mostly about -30% to -49%; also: % is scaled to controls: 0 for no effect and ±100 for the full control effect
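THP-1 cells pretreated 1 hr with compounds (up to 57.5 uM final), then stimulated with LPS (250 ng/mL final) plus ATP (1.25 mM final); secreted IL-1B measured by AlphaLISA after 16 hr, decreased signal indicating inhibition.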
* marks the source's active call; other numbers are inactive results; ? = inconclusive; . = no result shown. Unless noted, calls follow the shape of the dose curve; as a rule, active = well fitted inhibition curve with a large enough effect; inconclusive = small, poorly fitted or top-dose-only effect; inactive = flat fitted curve, though single readings scatter.

SMILES | D3 ag | DT40 TDP1 no CPT | ClpP mod | DT40 TDP1 CPT | DRD3 antagonist | IL1B secr inh
Clc1ccc2nc(N3CCNCC3)nc(-c3ccccc3)c2c1 | -8 | 9.2µM* | -3% | 18µM* | -4 | -95*
Cn1c(=O)c2cc(C(=O)NC3CCCCCC3)sc2c2ccccc21 | -2 | 18µM* | ? | ? | . | .
COc1cc(OC)cc(C(=O)NCC(=O)NCc2ccccn2)c1 | 0 | 8% | -4% | -2% | -9 | 2
COc1ccccc1OCCCN1C(=O)C(=O)c2cccc(C)c21 | -15 | 1.5µM* | 0% | 4.6µM* | 0 | 21
CCCS(=O)(=O)c1c(S(=O)(=O)CCC)c2c(N)cccn2c1C(=O)c1ccc(OC)cc1 | 0 | -18% | . | -23% | 0 | -16
O=C(COC(=O)c1ccccc1Cl)NC1CCCCCC1 | 1 | -6% | 2% | 1% | 3 | 33
COc1ccc(CN(C)CC(=O)Nc2cc(OC)c([N+](=O)[O-])cc2C)c(OC)c1 | -4 | 15µM* | -1% | 13µM* | 8 | ?
Cc1nn(C)c2c1c(-c1ccccc1)cc(=O)n2Cc1ccc(F)cc1 | 31* | ? | -10% | 16µM* | . | .
Cc1cccc(OCCNc2ccc(C(F)(F)F)cc2[N+](=O)[O-])c1 | 0 | -11% | 2% | 4% | 7 | -13
CCCCCCCN1C(N(C)C)=NC[C@@H]1Cc1ccccc1 | -7 | 9.2µM* | 1% | 12µM* | -11 | ?
CCc1ccc(/C=N/NC(=O)c2nnn(-c3nonc3N)c2C(C)C)cc1 | -13 | 18µM* | . | ? | -28 | 27
O=C(NCCc1ccccc1)C1CCC(=O)N1C1CCCC1 (stereo not drawn) | 7 | 2% | 1% | 8% | 17 | -12
COc1ccc(C(O)c2nc(-c3ccccc3)cs2)cc1 (stereo not drawn) | 63* | 10µM* | 0% | 13µM* | -7 | 7
CSc1cccc(-n2nnc(-c3nsc(NC(=O)c4cccs4)n3)c2C)c1 | -14 | ? | ? | ? | . | .
COc1ccc(C(=O)Nc2ccc3nc(C)sc3c2)cc1S(=O)(=O)N1CCOCC1 | -4 | ? | 0% | ? | -8 | 11
COCCN(C(=S)Nc1cc(C)cc(C)c1)C(C)c1ccco1 (stereo not drawn) | 1 | 26µM* | -2% | ? | -3 | -12
Cc1cn(CC(=O)NCCc2c[nH]c3ccccc23)c(=O)[nH]c1=O | 18 | -5% | 1% | -27% | 3 | 40
COc1ccccc1CCN=C(N)NS(=O)(=O)c1ccc(C)c(C)c1 | 10 | 1% | 0% | -22% | -13 | -19
